Experimental data from PubChem BioAssay (NCI).
About 79,000 compounds went through this panel and 15% of them were active in at least one assay; those are over-represented in the sample as a whole. Cut-off read from the data, not from the text of the source: active = growth inhibition above about 70%; inactive = the rest.

Legend:
[1] = NCI Yeast Anticancer Drug Screen. Data for the rad50 strain (AID 155);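 note: 0% = growth of vehicle-only cultures of the same strain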; settings: S. cerevisiae rad50 strain growth inhibition; at 50.0 µM; stronger effect = higher value
Procedure, shortened: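 Relative growth inhibition (compound vs vehicle) was measured in yeast with a defined repair-gene alteration.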

[2] = NCI Yeast Anticancer Drug Screen. Data for the mec2-1 strain (AID 157); settings: S. cerevisiae mec2-1 strain, at 50.0 µM, stronger effect = higher value
Procedure, shortened: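 Vehicle-treated cultures served as reference for growth inhibition of compound-exposed mec2-1 yeast.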

[3] = NCI Yeast Anticancer Drug Screen. Data for the sgs1 mgt1 strain (AID 161);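 note: 0% = growth of cultures given vehicle only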; settings: S. cerevisiae sgs1 mgt1 strain, at 50.0 µM, stronger effect = higher value
Procedure, shortened: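 Mutant yeast exposed to compound; growth scored against vehicle-only wells.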

[4] = NCI Yeast Anticancer Drug Screen. Data for the cln2 rad14 strain (AID 165);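 note: 0% = growth equal to vehicle treated cultures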; settings: S. cerevisiae cln2 rad14 strain, at 50.0 µM, stronger effect = higher value
Procedure, shortened: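 Each compound was tested on cln2 rad14 yeast. Inhibition of growth was calculated against vehicle-exposed controls.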

[5] = NCI Yeast Anticancer Drug Screen. Data for the bub3 strain (AID 167); settings: S. cerevisiae bub3 mutant strain, at 50.0 µM, stronger effect = higher value
Procedure, shortened: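 Screening used yeast with an engineered genetic alteration affecting cell cycle control. Compound-exposed cultures were compared with vehicle cultures, and reduced growth was taken as inhibition.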

[6] = NCI Yeast Anticancer Drug Screen. Data for the mlh1 rad18 strain (AID 175); settings: S. cerevisiae mlh1 rad18 strain growth inhibition; at 50.0 µM; stronger effect = higher value
Procedure, shortened: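 Vehicle-treated cultures served as the reference for growth inhibition in a yeast strain carrying DNA damage repair alterations exposed to each compound.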

Measured: growth inhibition

CC(CCC(=O)O)(CCC(=O)O)C(=O)O
inactive: [1] 4.2% | [2] 3.85% | [3] -0.8% | [4] -15.6% | [5] 3.7% | [6] -1.9%

O=c1/c(=C2\Cc3cccc4cccc2c34)c2cccc3cccc1c32
inactive: [1] -9.7% | [2] -10.8% | [3] 10.1% | [4] -1.45% | [5] 18.7% | [6] -15.2%

CCCNC(=O)c1cccc2c1-c1ccccc1C2=O
inactive: [1] -0.55% | [2] 3.85% | [3] -2.65% | [4] -1.7% | [5] 4.65% | [6] -1.45%

Nc1ccn([C@@H]2C=C(CO)[C@@H](O)[C@H]2O)c(=O)n1
inactive: [1] -16.1% | [2] -20.6% | [3] -22.5% | [4] -13.3% | [5] -10.4% | [6] -21.9%

NC(=O)N/N=C/c1ccccc1N
inactive: [1] 5.85% | [2] -6.75% | [3] 0.95% | [4] -22.1% | [5] -8.65% | [6] -2.7%

NC1C(O)OCC(O)C1O (stereo not given)
inactive: [1] -0.35% | [2] 9.3% | [3] 10.2% | [4] 7.25% | [5] 19.4% | [6] 23.1%

O=C(O)/C(=C\c1ccccc1[N+](=O)[O-])c1ccccc1
inactive: [1] 35.3% | [2] -3.05% | [3] 7.45% | [4] -30.9% | [5] -1.45% | [6] 47.4%

O=C(Nc1cc(-c2ccccc2)nn1-c1ccccc1)c1ccc(Cl)cc1
inactive: [1] -16.4% | [2] -19.9% | [3] -17.8% | [4] 15.2% | [5] -29.1% | [6] -9.65%

c1ccc(C(N=NC(c2ccccc2)c2ccccc2)c2ccccc2)cc1
inactive: [1] 4.4% | [2] -10.3% | [3] 3.75% | [4] -18.3% | [5] -21.8% | [6] 16.8%

Oc1ccc(O)c2c1CC=CC2
inactive: [1] 12.2% | [2] 22.6% | [3] 27.9% | [4] 13% | [5] 18.3% | [6] 16.4%

OCCCSc1ccccc1SCCCO
inactive: [1] -1.4% | [2] -2.45% | [3] 3.5% | [4] -1.7% | [5] 3.75% | [6] 5.1%

Clc1ccccc1OCc1cnc[nH]1
inactive: [1] -4.05% | [2] -23.7% | [3] -14.9% | [4] 6.2% | [5] -9.85% | [6] -8.7%

O=C(N=c1nc(NC(=O)c2ccccc2)ss1)c1ccccc1
inactive: [1] -0.25% | [2] 7.7% | [3] -2.8% | [4] -42.2% | [5] -17.1% | [6] 13.2%

O=C(O)CCC1(C(=O)O)NCCc2c1[nH]c1ccccc21 (stereo not given)
inactive: [1] 8.1% | [2] 11.8% | [3] 5.1% | [4] 8.55% | [5] 7.9% | [6] 12.6%

COc1cccc(/C=C(\NC(C)=O)c2nc3ccc(Cl)cc3[nH]2)c1
inactive: [1] 1.8% | [2] -1.35% | [3] 8.75% | [4] 2.15% | [5] -3.85% | [6] 8.1%

Cn1c(=O)c2sc3cc4c(cc3c2c2ccccc21)sc1c(=O)n(C)c2ccccc2c14
inactive: [1] 23.2% | [2] -8.1% | [3] 22.9% | [4] 3.85% | [5] 23.2% | [6] 24.9%

CN1CCC2(CC1)C(=O)N(N1CCCCCC1)C(=O)N2c1ccccc1
inactive: [1] 26.2% | [2] 4.85% | [3] -0.95% | [4] 4.5% | [5] 4% | [6] 15.5%

O=C1CCCCCCCS(=O)(=O)C1
inactive: [1] -8.55% | [2] -0.05% | [3] -4.75% | [4] -19.6% | [5] -4.95% | [6] -0.2%

O=C(NC(=O)c1c(F)cccc1F)Nc1cccc(C(F)(F)F)c1
inactive: [1] 8.55% | [2] 6.15% | [3] 3.9% | [4] 6.75% | [5] -3.3% | [6] 10.7%

O=C(CCCCCCCC(=O)OC(CCC1CCCO1)CCC1CCCO1)OC(CCC1CCCO1)CCC1CCCO1 (stereo not given)
inactive: [1] 6.1% | [2] -18.6% | [3] -4.5% | [4] -9.75% | [5] -6.5% | [6] 7.05%

S=C(SC1C=CCC1)N1CCOCC1 (stereo not given)
inactive: [1] 15.7% | [2] -2.8% | [3] 13.5% | [4] -41.8% | [5] 10.1% | [6] -13.6%

O=C(/C=C/c1ccc(Cl)cc1)c1cc(Cl)ccc1O
inactive: [1] -14.4% | [2] -25.3% | [3] -13.8% | [4] -27.8% | [5] 16.2% | [6] -10.2%

O=C(NC(CO)CO)c1ccc2cc(C(=O)N3CC(CCl)c4ccc([N+](=O)[O-])cc43)[nH]c2c1 (stereo not given)
inactive: [1] 42.6% | [2] -35.8% | [3] -22.4% | [4] -7.95% | [5] -36.1% | [6] -72.8%

CCOC(=O)c1c(/N=C/c2cc(Br)cc(Br)c2O)sc2c1CCCC2
inactive: [1] -14.2% | [2] -19.1% | [3] -13.2% | [4] -15.1% | [5] -13.9% | [6] -25.1%

CC(=O)Nc1ccc([N+](=O)[O-])cc1
inactive: [1] 30.9% | [2] -0.75% | [3] -5.3% | [4] 5.55% | [5] 14.7% | [6] 1%

COC(=O)C1OC2(CCCC3CC32)O[C@H]1C(=O)OC (stereo not given in full)
inactive: [1] -8.35% | [2] -10.2% | [3] -20.6% | [4] -13.2% | [5] -13.8% | [6] 6.35%

O=C1Nc2ccccc2C1(N1CCCCC1)N1CCCCC1
inactive: [1] 35.9% | [2] 21.9% | [3] 18.5% | [4] 7.9% | [5] 33.6% | [6] 26.6%

Cc1cc(C)c(CCC(=O)O)c(C)c1
inactive: [1] 6.95% | [2] 4.8% | [3] -0.3% | [4] 6.6% | [5] -7.1% | [6] -1.25%

S=C(c1ccccc1Cl)N1CCOCC1
inactive: [1] 18.2% | [2] -22.2% | [3] 14.7% | [4] 17.1% | [5] 20.1% | [6] 13.8%

CCCCCCCCCCCCSCCSCCC
inactive: [1] -19.1% | [2] -10.7% | [3] 1% | [4] -14.6% | [5] -7.35% | [6] 4.5%

N#CNC(=NCC1CCCO1)Nc1cccnc1 (stereo not given)
inactive: [1] 2.9% | [2] -9.8% | [3] -26.4% | [4] -23.4% | [5] 23.9% | [6] -2.35%

CCCCNC(=S)N/N=C/c1ccc(OC)cc1
inactive: [1] -10.8% | [2] 1.55% | [3] -1.3% | [4] -41% | [5] -1.85% | [6] -6.45%

O=C(CCCCCCCCC(=O)NCC1(c2ccccc2)CCNCC1)NCC1(c2ccccc2)CCNCC1
inactive: [1] -27.5% | [2] -23.6% | [3] -15.2% | [4] -3.25% | [5] -23.9% | [6] -11.2%

O=c1[nH]cnc2c1CNC2
inactive: [1] 9.5% | [2] -2.5% | [3] -10.4% | [4] -65.8% | [5] -18.4% | [6] 1.6%

CC(=O)C1=C(C)NC2C=CC=CN12 (stereo not given)
inactive: [1] 3.95% | [2] -6.9% | [3] 15.5% | [4] 17.9% | [5] 7.3% | [6] 12.9%

CCCCCCC/C=C\C=O
inactive: [1] 7.2% | [2] 16.9% | [3] 7.95% | [4] -1.25% | [5] 1% | [6] 3.7%

CC1(C)CO/C(=C/C(=O)c2ccccc2)N1C(=O)c1ccccc1
inactive: [1] -4.6% | [2] 11.7% | [3] -6.15% | [4] 1.55% | [5] 4% | [6] -0.45%

CCN(CC)CCCC(C)NCCCN (stereo not given)
inactive: [1] -7.15% | [2] -9.05% | [3] -5.4% | [4] -5.4% | [5] -23.3% | [6] -10%

CCOC(=O)c1cc(C)nc2c(Cl)cc(Cl)cc12
inactive: [1] 13% | [2] 10.8% | [3] -34.4% | [4] -2.9% | [5] 10.4% | [6] 7.95%

CS(=O)(=O)OC1CCC2CCCC1(C(=O)O)C2 (stereo not given)
inactive: [1] 2.4% | [2] -6.6% | [3] -0.75% | [4] -30% | [5] -5.2% | [6] 9.25%
